Screening data: PubChem, National Center for Advancing Translational Sciences (NCATS)
This is one part of a sample in which hits are shown more often than they occur.
KDM5B inh: KDM5B demethylase inhibition. Potency, µM (top dose mostly 57.7 µM), actives largely listed as inhibitors. AID 1347165. KDM5B demethylase, FDH-coupled NADH fluorescence (FDH is formaldehyde dehydrogenase). actives 2.6% (n = 220,000). Q9UGL1; active = well fitted inhibition curve with a large enough effect; also: 0% is about no effect; nearly all actives have a fitted effect of over 70% in size
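Compound dilutions met 200 nM (final) KDM5BΔAP for 10 min at room temperature before substrate addition. The substrate mix held 12.5 µM H3K4me3 with cofactors 25 µM α-ketoglutarate and 50 µM Fe²⁺. NADH signal gain over 30 min defined activity.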
Active calls of the source: *; i = inactive; + = active, no number. Potency is read from the fitted curve at half-maximal effect.

SMILES | KDM5B inh
Cc1ccsc1C(=O)OCC(=O)Nc1ccc(Cl)c(C(F)(F)F)c1 | i
CCOC(=O)c1c(SCC(=O)Nc2ccc(F)cc2F)nc(=O)[nH]c1C | i
CS(=O)(=O)/C(=C\c1cccc(Cl)c1)C(=O)c1ccccc1 | i
Fc1ccccc1OCC1CCCN(c2nccc(-c3cccnc3)n2)C1 (centres undefined) | 28.2µM*
CC1=C2C(=O)CC(c3cccc(Cl)c3)CC2=Nc2ccccc2N1 (centres undefined) | i
N#Cc1cccc(-c2ccnc(N[C@H]3CO[C@H]4[C@@H]3OC[C@@H]4NC(=O)c3cccs3)n2)c1 | 31.6µM*
CC(C)C[C@H](CO)NC(=O)C[C@@H]1c2nc(NC(=O)c3c(F)cccc3F)sc2C[C@@H]2[C@](C)(CO)[C@H](O)CC[C@]21C | i
C=CCNC(=O)N[C@H]1CO[C@H]2[C@@H]1OC[C@@H]2Nc1nccc(-c2cccc(F)c2)n1 | 39.8µM*
CCCN(C)C(=O)c1ccc(-c2nnc3ccc(NC(=O)C4CCC4)cn23)cc1 | 22.4µM*
Cc1ccc(CC(=O)Nc2ccc(C(=O)N3CCCCC3)cc2)cc1 | i
CC(C)C[C@@H]1N[C@H](C(=O)NC2CCC2)Cc2cn(CC3CC3)c3cccc1c23 | i
O=C(Nc1ccc(Cl)cc1)N1CCN(CCc2ccncc2)CC1 | i
COCc1nc2nc(-c3ccccc3)c(-c3cccnc3)cc2n1C | i
O=C(c1cccc(Br)c1)N(Cc1cccc2[nH]ccc12)C1CC1 | i
COCCCNC(=O)CCC(=O)NCCCOC | i
O=C(Nc1ccccc1)O[C@@H]1CO[C@H]2[C@@H]1OC[C@@H]2NC(=O)C1CCCCC1 | i
COc1cccc(-c2cc(-c3ccc(OC)nc3)c3cncn3c2)c1 | 31.6µM*
O=C(c1c[nH]c2ccccc12)C(Sc1cc(Cl)ccc1Cl)c1ccccc1 (centres undefined) | i
CCCC(=O)n1ccn(S(=O)(=O)c2ccc(C)cc2)c1=O | i
COc1cc(CN(CC2CCCO2)C(=O)COc2ccc(Cl)cc2C)cc(OC)c1OC (centres undefined) | i
Cc1cccc(-c2nc(CSc3n[nH]c(N)n3)no2)c1 | i
Nc1nc(CC(=O)N[C@H](c2ccccn2)C2CC(O)C2)cc(=O)[nH]1 (some centres undefined) | i
Cn1nc(C2CCNCC2)c2c(C(=O)NC3CC3)cc(C3CC3)nc21 | 89.1µM*
Cn1c(=O)[nH]c(=O)c2c1nc(SCC(=O)Nc1ccccc1)n2CCCc1ccccc1 | i
COc1ccc2c(c1)c(C(C(=O)O)N1CCN(Cc3ccccc3)CC1)cn2CCC(=O)O (centres undefined) | i
SMILES | KDM5B inh
CC(c1cc2ccccc2o1)N(C)Cc1nnc(-c2ccccc2)o1 (centres undefined) | i
Cc1ccc(N2CC(c3noc(-c4cccc(N(C)C)c4)n3)CC2=O)cc1 (centres undefined) | 35.5µM*
CN(C)CCNC(=O)c1nc2nc(-c3ccccc3)c(-c3ccc(Cl)cc3)cc2n1C | 28.2µM*
COc1ccc(-c2ccc3ncc(Nc4cccnc4OC)n3n2)cc1OC | 22.4µM*
N#Cc1cccc(C(=O)NCCSC(F)(F)F)c1 | i
Cc1ccsc1-c1[nH]nc2ncc(-c3cccc(CO)c3)nc12 | i
Cc1ccc(-c2cc3c(=O)n(CCNC(=O)Cc4c[nH]c5ccccc45)ccn3n2)c(C)c1 | i
CCOC(=O)NCC(=O)NCc1cccnc1 | i
COc1ccc2c(c1)c(CN1CCCC(c3nc(C(C)C)no3)CCNC(=O)CC1)cn2C(C)C (centres undefined) | i
O=C1CC2(C(=O)Nc3ccccc32)c2sc(C(=O)O)c(-c3ccc(Cl)cc3)c2N1 (centres undefined) | i
CC(C)(C)NC(=O)c1ccc(NC(=O)C2CCCC2)cc1 | i
Cn1ccc2c(C(=O)NCc3cnccn3)nc(-c3cccc(N4CCOCC4)c3)cc21 | i
O=C1NCc2ccccc2CC12CCCN(Cc1c[nH]c3ccccc13)C2 (centres undefined) | i
O=C(Cc1cccc(F)c1)NCCn1ccn2nc(-c3ccc(F)cc3)cc2c1=O | i
O=C(Cn1nc(C(=O)O)c2ccccc2c1=O)NCc1cccc(Cl)c1 | i
CC(Oc1cccc(Cl)c1)C(=O)NC(C)c1ccccc1 (centres undefined) | i
CC(C)(C)CC(=O)Nc1nc2c(s1)C[C@@H]1[C@](C)(CO)[C@H](O)CC[C@@]1(C)[C@@H]2CC(=O)NCc1ccccc1 | i
CN(C)C[C@@H]1CN(c2ccncn2)C[C@H]1NC(=O)c1ccsc1 | i
Fc1ccc(-c2nnc3ccc(NCc4cnccn4)nn23)nc1 | i
COc1cccc(C(=O)NC2CCN(c3cc(C(F)(F)F)nc(C)n3)CC2)c1OC | i
COc1ccc2c(c1)OCC(C(=O)NCc1csc(N3CCCC3)n1)C2 (centres undefined) | 14.1µM*
Fc1ccccc1-c1cnc2n[nH]c(-c3ccccc3)c2n1 | 31.6µM*
O=C1NC(C(=O)NCc2ccco2)Cn2cccc21 (centres undefined) | i
O=C(NC1CCC(c2ccccc2)CC1)c1ccc(Cl)nc1 (centres undefined) | i
Cc1ccc(C)c(C(O)Cn2ccn3nc(-c4cccc(Br)c4)cc3c2=O)c1 (centres undefined) | 31.6µM*
SMILES | KDM5B inh
O=C(Nc1ccc(Cl)cc1)C1Sc2nnc(-c3ccccc3)n2NC12CCCCC2 (centres undefined) | i
CN(C)[S+](=O)([O-])c1ccc2c(c1)OCCN(Cc1ccccn1)C2 | i
Cc1noc2c(-c3cccnc3N3CCOCC3)cc(-c3ccccc3)nc12 | 35.5µM*
Cc1ccsc1C(=O)NCc1ccncc1 | i
O=C1CN(C(=O)Cc2c[nH]c3ncc(-c4ccccc4)cc23)CCN1 | 39.8µM*
CN(C)CCNC(=O)c1ccc2nc(CCc3ccccc3)oc2c1 | i
Cc1ccc(-c2cc3c(=O)n(CCNC(=O)Cc4cccc(F)c4)ccn3n2)c(C)c1 | i
O=C1c2cc(N3CCOCC3)nc(-c3cccc(F)c3)c2CN1CC1CC1 | 35.5µM*
COc1cc(F)ccc1-c1cnc2n[nH]c(-c3sccc3C)c2n1 | i
O=C(c1ccc(C(F)(F)F)cc1)N1CCC(N2CC3CC(C2)[C@H]2CCCC(=O)N2C3)CC1 (some centres undefined) | i
COc1cccc(S(=O)(=O)N2CCC(n3cnnc3-c3ccccc3)CC2)c1 | i
NC(N)=N/N=C/c1cccc([N+](=O)[O-])c1 | i
Cn1c(CNC(=O)c2cc3c(s2)CN(C2CC2)C3)nc2ccccc21 | 12.6µM*
Cc1ccc(CN(C(=S)NCC(=O)O)C2CCCCC2)cc1 | i
CCNC(=O)O[C@@H]1CO[C@H]2[C@@H]1OC[C@@H]2NC(=O)c1ccccn1 | i
CN(C)CCNC(=O)c1nc2nc(-c3ccccc3)c(-c3cccc(Cl)c3)cc2n1C | i
COc1ccc(Cl)cc1C(=O)NC1CC(=O)N(c2ccc(F)cc2)C1 (centres undefined) | i
COc1ccc(NC(=O)N2CCCC(Cn3c(C4CC4)nc4cccnc43)C2)cc1Cl (centres undefined) | i
CC(On1nnc2ccc(Cl)cc21)C(=O)Nc1ccc(F)cc1F (centres undefined) | i
O=C1CCN(C(=O)C2CC=CC2)CCCC(c2nc(-c3cccnc3)no2)CCN1 (centres undefined) | i
O=C(Nc1cccc2ncccc12)C1CCCN(S(=O)(=O)c2ccc(Br)cc2)C1 (centres undefined) | i
Cc1ccc(C)c(C(NC(=O)C2CCCCC2)c2cccnc2)c1 (centres undefined) | i
COc1cccc(-c2ncc[nH]2)c1 | i
